Results filed as inconclusive are left out. Calls of active or inactive are those of the source. Rule for the calls: active = hit-call score of the fitted dose curve at least 0.9, where 1 is the maximum; inconclusive = response in the unintended direction; inactive = score below 0.9.

human CYP1B1, CYP1B1 (gene 1545), sequence (Q16678 whole entry, looked up): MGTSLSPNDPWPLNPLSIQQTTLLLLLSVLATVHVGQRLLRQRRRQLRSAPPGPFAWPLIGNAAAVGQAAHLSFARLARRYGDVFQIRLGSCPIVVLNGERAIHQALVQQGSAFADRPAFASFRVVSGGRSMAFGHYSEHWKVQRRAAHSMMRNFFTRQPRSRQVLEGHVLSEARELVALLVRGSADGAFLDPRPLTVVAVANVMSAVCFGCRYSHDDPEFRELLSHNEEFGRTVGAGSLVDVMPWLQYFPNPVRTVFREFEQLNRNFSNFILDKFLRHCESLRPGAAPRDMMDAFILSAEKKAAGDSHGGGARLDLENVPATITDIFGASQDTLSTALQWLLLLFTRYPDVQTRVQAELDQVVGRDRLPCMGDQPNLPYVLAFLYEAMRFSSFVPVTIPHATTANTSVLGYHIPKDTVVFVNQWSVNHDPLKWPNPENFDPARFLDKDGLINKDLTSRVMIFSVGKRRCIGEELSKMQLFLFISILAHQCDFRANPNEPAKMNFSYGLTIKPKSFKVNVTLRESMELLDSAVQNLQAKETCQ

For the assay, the target named is human CYP1B1, CYP1B1 (gene 1545) (UniProt Q16678). In words: NVS_ADME_hCYP1B1: NovaScreen (NVS) CYP450-related Enzyme Activity (ADME) Assay for human CYP1B1. Here is the method:
NVS_ADME_hCYP1B1 is a biochemical, single-readout assay that uses extracted gene-proteins in a cell-free assay. Measurements were taken 1 hour after chemical dosing in a 96-well plate.NVS_ADME_hCYP1B1 is one of one assay component(s) measured or calculated from the NVS_ADME_hCYP1B1 assay. It is designed to make measurements of enzyme activity, a form of enzyme reporter, as detected with fluorescence intensity signals by Fluorescence technology.Data from the assay component NVS_ADME_hCYP1B1 was analyzed into 1 assay endpoint. This assay endpoint, NVS_ADME_hCYP1B1, was analyzed in the positive analysis fitting direction relative to Acetonitrile as the negative control and baseline of activity. Using a type of enzyme reporter, loss-of-signal activity can be used to understand changes in the enzymatic activity as they relate to the gene CYP1B1. Furthermore, this assay endpoint can be referred to as a primary readout, because this assay has produced multiple assay endpoints where this one serves a enzymatic activity function. To generalize the intended target to other relatable targets, this assay endpoint is annotated to the cyp intended target family, where the subfamily is xenobiotic metabolism.
Binding assays used specific radioligands (tritiated, iodinated) with non-radioactive competitive displacement ligands in agonist or antagonist protocols (as indicated) and various reference compounds and inhibitors to titrate specific binding to receptors and transporters. Most enzyme assays (CYPs, kinases, phosphatases, proteases, HDACs) used recombinant protein and specific substrates (fluorescence mostly, some colorimetric and radioactive) and inhibitors, followed by a biochemical separation of substrate and product. All assays for the biochemical HTS were initially run in duplicate at a single concentration (10 uM for CYP450 assays and 25 uM for all others). Assay-chemical combinations meeting a pre-defined threshold (e.g., 30% inhibition and other criteria defined below) were then run in singleton concentration-response format with maximum concentration of 20 uM for CYPs and 50 uM for all others. Each assay was run with positive and negative controls, and concurrent controls on every plate. The follow-up (secondary) screen tested active chemical-pairs in concentration series, as well as a few additional assays not tested in the primary screen, some selected negative inactives, and several cases re-run in the concentration series for confirmatory purposes.
In the case of `Cc1ccc(-c2c(Cl)nc(C#N)n2S(=O)(=O)N(C)C)cc1`, the compound was classed as inactive. Same read-out and setting: with `Cc1ccn2nc(S(=O)(=O)Nc3c(F)cccc3F)nc2n1` the entry was “inactive”; with `CCCN(CCOc1c(Cl)cc(Cl)cc1Cl)C(=O)n1ccnc1`, “inactive”.

For `COP(=S)(OC)SCn1nnc2ccccc2c1=O`, the AC50 was 0.498 µM (active).

A word on the AC50: it is the midpoint of the concentration-response curve, whichever way the signal moves.

The values above are taken from PubChem BioAssay AID2283097 (EPA ToxCast).
